{"source": "the supplement of paper PMC6555819", "data": [{"system": "VDR:RXRa (NR concentration 270 nM, RXRa partner concentration 90 nM)", "experiment": "PBM binding z-score (relative to random genomic background probes); higher = stronger binding; sequences stand for … in GC…GCGATTGACAGCGTAGAATGAAGG", "protocol": "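Protein-binding microarray (Agilent 4x180K custom design, double-stranded 60-nt probes: 5' GC cap, 34-nt variable region, 24-nt constant primer region; full probe sequence given). Purified or IVT nuclear receptor:RXRα heterodimers (3:1 NR:RXRα, mostly 270:90 nM) or homodimers were incubated for 1 h in PBS with 2% milk and no ligand, then detected with Alexa488 antibodies. Fluorescence from o1-orientation probes (~5 replicates averaged) was converted to z-scores against 500 random hg19 background probes. Variable regions are seed direct-repeat (DR0–DR5) sites, all their single-nucleotide variants and half-site ablations.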", "values": [{"sequence": "CGTCAAAGTTCAAGTAAGGTAACGTAAAGCACGC", "PBM binding z-score": 4.46}, {"sequence": "TCCTATAGGTAAACAGGTGAAAGTCCGTAAGTTA", "PBM binding z-score": 0.775}, {"sequence": "CTCGAAAGGTCGTGCACAGGTGAGTATACCAAAC", "PBM binding z-score": 3.8}, {"sequence": "ATATGTAGGTTAGCTGGGGTAATTCAGACTAGGC", "PBM binding z-score": 0.945}, {"sequence": "CCTCGGAGGACAGAAGGCCAGAGCTGTCCGCTTT", "PBM binding z-score": -0.762}, {"sequence": "AATACTGGGTCACTAGGCCAGAGTAGGTACGAAT", "PBM binding z-score": 1.47}, {"sequence": "ACTTACGGGTCAACGAGGTAATAGCACGCGTATA", "PBM binding z-score": 6.51}, {"sequence": "GTACCAAGGTGAATAGGTCTTTGATGAGTAGGCG", "PBM binding z-score": 0.495}, {"sequence": "CTCGAAAGGCCGTGCTCAGGTGAGTATACCAAAC", "PBM binding z-score": -0.528}, {"sequence": "TGACTGAGGTTATAAGATCAGGGAACGTTGCAAA", "PBM binding z-score": 0.798}, {"sequence": "TCAGATAGGTAATACAGGTGAAAGTCGGCATCTA", "PBM binding z-score": 0.887}, {"sequence": "TCGAGTAGGTTAGGGGCATTCGGAATGGCGTCGA", "PBM binding z-score": 0.55}, {"sequence": "CGTCGAAGGTCAAAGGTCAGTGAAGAGATGACGG", "PBM binding z-score": 6.4}, {"sequence": "ATATGTAGGTTAGCTCGGGTCATTCAGACTAGGC", "PBM binding z-score": 3.96}, {"sequence": "ACTAGCAGGCCAAGGTTGGGTCACTCAAACAAAG", "PBM binding z-score": 0.381}, {"sequence": "TCGAGTAGGTTACCAATGGGGCATTGAGCTTTCT", "PBM binding z-score": -0.0858}, {"sequence": "ACAGACAGGTGAGTGACGGTAACTCAGCTGGACG", "PBM binding z-score": -0.336}, {"sequence": "GCGAATGGGGCATCAGCAGGTTACCATAACTTAA", "PBM binding z-score": -0.212}, {"sequence": "GGAACGAAGGCAAAGTTGATAGCATCTGTCGACG", "PBM binding z-score": -0.832}, {"sequence": "TGCATGAGGTTATAAGATCAGGGAACGTTGCAAA", "PBM binding z-score": 1.01}, {"sequence": "TAGCCTAGGTCAGATCGGGCCATTATACGCTATA", "PBM binding z-score": 1.6}, {"sequence": "ATCTCTAGATAAAGATAGTTCAGTGAATGCAAAT", "PBM binding z-score": 0.517}, {"sequence": "TCGTGTAGATCAATAGAGGTTAAGAAAGTGCGCT", "PBM binding z-score": 1.83}, {"sequence": "ATCGAAAGGTCGAGGTGAGTGTAGAGAAAGGGAA", "PBM binding z-score": 3.21}, {"sequence": "TCTTGTAGATCAACAGGAGGTTAAGGAAGATCGA", "PBM binding z-score": 0.488}, {"sequence": "TGTTAAAGTTCAAAGGTAACGTAAGTATCCACAC", "PBM binding z-score": 4.87}, {"sequence": "CAAACTAAGTCACAGAGGTCAAAGTCCGTGCGTA", "PBM binding z-score": 6.65}, {"sequence": "TAGCCTAGGTCGTTGGGCCAGTATAGTACGCATC", "PBM binding z-score": 0.153}, {"sequence": "CCTACTGGACCAAAGGTCATTGATTCCAATGCTC", "PBM binding z-score": 5}, {"sequence": "TATACAGGCTCAAAGGCCAGAGTACGAATGTCGA", "PBM binding z-score": -0.106}, {"sequence": "TGAATGAGGTTATACGATCAGGGAACGTTGCAAA", "PBM binding z-score": 0.918}, {"sequence": "CGTCCAAGGTCAGCAGGCCAGTGAAAGCGACGTG", "PBM binding z-score": 2.58}, {"sequence": "CAAACTAGGCCACAGAGGTCAAAGTCCGTGCGTA", "PBM binding z-score": 6.29}, {"sequence": "CCTATTAGTTGACCATAAGGGCTACCGAAGCTCG", "PBM binding z-score": 0.25}, {"sequence": "CCGACTGGGGCAAGTTTACCATAACGCACAGCCA", "PBM binding z-score": 0.191}, {"sequence": "TCATATAGGTAAGGGTGAAAGTCGAACGATATGA", "PBM binding z-score": 0.991}, {"sequence": "TAACCTAGGTCATTGGGCCAGTATAGTACGCATC", "PBM binding z-score": 2.89}, {"sequence": "AGAACGAGGGCAATGAGTTGATACCACGGGTGGC", "PBM binding z-score": 5.25}, {"sequence": "CAGCCTACGTCAGGGCCAGTATAGGAGGAACGTT", "PBM binding z-score": -0.587}, {"sequence": "TCTAGTTGGTCAACGGTCACACACTCGAAATGCG", "PBM binding z-score": 0.848}]}]}
